# In PubChem BioAssay (Tox21):
# Values without a mark were called inactive. Activity calls are given as the source filed them. Calls follow the shape of the dose curve; as a rule, active = well fitted curve in the direction sought with a large enough effect in the repeat runs; inconclusive = weak or mixed curves; inactive = flat fitted curve, though single readings scatter.
# Test: qHTS assay to test for compound auto fluorescence at 590 nm (red) in HEK293 cells (AID 720679)
# Settings: red autofluorescence 540/590 nm; series mostly up to 91.3 µM
# Outline: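 Plates of HEK293 cells (10% dialyzed FBS) are treated with 23 nL compound or DMSO vehicle after a 4-5 hr attachment period, incubated overnight at 37C, and read for red fluorescence at 540/590nm.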
# % is scaled to controls: 0 for no effect and ±100 for the full control effect.
row,SMILES,outcome
1,CCCCCCCOC(=O)CCC,inactive
2,O=[N+]([O-])c1nccn1CO[C@@H](CO)[C@H](O)CO,inactive
3,C[C@@H]1CN(c2c(F)c(F)c3c(=O)c(C(=O)O)cn(C4CC4)c3c2F)C[C@H](C)N1,inactive

# Test: qHTS assay to test for compound auto fluorescence at 535 nm (green) in HEK293 cells (AID 720680)
# Settings: green autofluorescence 485/535 nm; series mostly up to 91.3 µM
SMILES,outcome,"fluorescence, % of fluorescein"
O=CCCc1ccccc1,inactive,
CC1=C2[C@H](/C=C(\C)C(=O)O)CC[C@@H](C)[C@H]2CC1,inactive,
Oc1ccccc1F,inactive,
CCOc1ccc(NC(N)=O)cc1,inactive,
COc1ccc2nc(NC(=O)Nc3ccccc3)sc2c1,inactive,
CCC/C=C/CO,inactive,
CN1C(=O)CC(c2ccccc2)C1=O (centres undefined),inactive,
Cc1ccc(C(C)C)cc1O,inactive,
Cc1c[nH]c(=S)[nH]c1=O,inactive,
CC1=NN(c2cc(Cl)c(S(=O)(=O)O)cc2Cl)C(=O)C1N=Nc1ccc(S(=O)(=O)O)cc1 (centres undefined),inactive,
CCOc1ccc(OCC)c(Cl)c1,inactive,
Cc1ccc([N+](=O)[O-])c(N)c1,inactive,
CCCCN1C[C@H](O)[C@@H](O)[C@H](O)[C@H]1CO,inactive,
CN1CCN(C2=Nc3ccccc3Oc3ccc(Cl)cc32)CC1,,0.0654% [at 18.6 µM]
CC(C)O,inactive,
CN1[C@@H]2CC[C@H]1CC(OC(=O)c1c[nH]c3ccccc13)C2 (some centres undefined),inactive,
CN1CCC[C@@H]1Cc1c[nH]c2ccc(CCS(=O)(=O)c3ccccc3)cc12,inactive,
CC1CN(c2ccccc2)NC1=O (centres undefined),inactive,
CC(C)=CCCC(C)CCOC=O (centres undefined),inactive,
CCOC(=O)CS,inactive,
Cc1cc2c(s1)Nc1ccccc1N=C2N1CCN(C)CC1,inactive,
